From PubChem BioAssay (NCATS)
Several values for one entry are separate records, joined by “and”; a condition that tells them apart may be missing. Equal entries are not always repeated. Records with an inconclusive call do not appear. Activity calls are given as the source filed them. Unless noted, the call rests on the fitted dose curve; in most records, active means well fitted curve in either direction with a large enough effect (not every such curve was filed as active); inconclusive means small, poorly fitted or top-dose-only effect, or another doubt; inactive means flat fitted curve, though single readings scatter.

Assays:
[1] = Stat Signaling Pathway (AID 446); settings: ME-180 SIE beta-lactamase reporter, IL-6 stimulated, 5 h;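 further: ME-180 cervical cancer cells given 40 pM IL-6 alongside compound; SIE-controlled beta-lactamase reporter measured as 460/530 nm FRET emission ratio; on the % scale 0 is the no-effect control and ±100 the full control effect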
Method in brief: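 Reporter line: ME-180 cervical carcinoma, SIE-beta-lactamase. Treatment: compound with 40 pM IL-6, 5 hrs, 37 C, in low-serum OPTI-MEM with 10 mM HEPES pH 7.3. Detection: 460/530 nm fluorescence.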

[2] = biological target: Glucocorticoid receptor (Homo sapiens) (UniProt P04150); assay: GR-GFP Redistribution (AID 450;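 active means compounds whose dose series gives a full or clear partial fitted curve of increased nuclear translocation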; further: potency means the concentration at half of the fitted maximal effect); settings: U2OS GR-GFP nuclear translocation, laser cytometry, 2 h
[3] = biological target: Glucocorticoid receptor (Homo sapiens) (UniProt P04150); assay: GR-EFC Redistribution (AID 451; calls by dose curve; further: potency means the concentration at half of the fitted maximal effect); settings: CHO-K1 GR-EFC translocation, beta-gal luminescence, 2 h
Method in brief: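 Translocation of GR-ED fusion to nuclear EA restores b-gal, read by luminescence after 1 h room-temperature detection. Engineered CHO-K1 biosensor cells, 1,000/well, exposed 2 h at 37 C to titrations up to 46 uM final.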

[4] = biological target: Mitogen-activated protein kinase 10 (Mus musculus) (UniProt Q61831); assay: JNK3 AlphaScreen Assay (AID 530);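 further: kinase came from lysate of stimulated human HepG2 cells; signal reports phosphorylation of biotinylated GST-cJun 1-79 at Ser73 with 10 µM ATP; on the % scale 0 is the no-effect control and ±100 the full control effect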
Method in brief: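 Room-temperature AlphaScreen kinase assay; pre-activated HepG2 lysate as JNK3 source, biotin-GST-cJun(1-79) substrate, 10 uM ATP, compound 15 min preincubation.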

[5] = biological target: 3',5'-cyclic-AMP phosphodiesterase 4B (Homo sapiens) (UniProt Q07343); assay: qHTS Assay for Inhibitors of PDE-IV (AID 607; active means well fitted activation curve with a large enough effect in the main read-out, with a control signal flat, not every such curve was filed as active; further: potency means the concentration at half of the fitted maximal effect)
Method in brief: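 Cell-based read-out of cAMP via a modified cyclic nucleotide-gated channel and membrane potential dye (535/590 nm) in HEK293 cells expressing PDE4 endogenously. Compounds tested up to 22.9 uM final; 100 uM RO 20-1724 reference.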

[6] = Cell Viability - N2a (AID 540; active means well fitted curve in the direction sought with a large enough effect; an effect the other way counts as inactive or inconclusive;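 further: cells exposed to compound for 40 h at 37 °C; plate controls were DMSO alone for no effect and tamoxifen control for full effect; nearly all actives have a fitted effect of over 45% in size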); settings: N2a mouse neuroblastoma cell viability; activity change, negative = cytotoxicity: at 92.2 µM (top of the series)
Method in brief: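 First, 1500 N2a cells per well incubate 5 hr at 37 °C; next, compounds are added and incubated 40 hr at 37 °C; finally CellTiter-Glo is added and luminescence read after 20 min, with AC50 derived by Hill modeling.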

[7] = Cell Viability - NIH 3T3 (AID 541; active means well fitted curve in the direction sought with a large enough effect; an effect the other way counts as inactive or inconclusive;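 further: plate controls were DMSO alone for no effect and tamoxifen positive control for full effect; nearly all actives have a fitted effect of over 25% in size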); settings: NIH 3T3 cell viability, qHTS; activity change, negative = cytotoxicity: at 92.2 µM (top of the series)
Method in brief: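 AC50 values reflect concentration-dependent loss of intracellular ATP in NIH 3T3 cells after 40 hr treatment in complete culture medium, quantified by luciferase-based luminescence.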

[8] = Cell Viability - HUV-EC-C (AID 542; active means well fitted curve in the direction sought with a large enough effect; an effect the other way counts as inactive or inconclusive; further: on the % scale 0 is the no-effect control and ±100 the full control effect; nearly all actives have a fitted effect of over 35% in size)
Method in brief: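 Decrease in cellular ATP, quantified by luciferase luminescence, reflects toxicity in normal human vascular endothelial HUV-EC-C cells given compound for 40 hr in complete culture medium. Values are AC50s from concentration-response curves.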

[9] = Cell Viability - H-4-II-E (AID 543; active means well fitted curve in the direction sought with a large enough effect; an effect the other way counts as inactive or inconclusive; further: on the % scale 0 is the no-effect control and ±100 the full control effect; nearly all actives have a fitted effect of over 35% in size)
Method in brief: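 Here, cytotoxicity is measured in the rat hepatoma line H-4-II-E as loss of intracellular ATP after 40 hr compound treatment, detected by luciferase luminescence.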

[10] = Cell Viability - SH-SY5Y (AID 544; active means well fitted curve in the direction sought with a large enough effect; an effect the other way counts as inactive or inconclusive;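 further: 0% = DMSO alone and -100% = 100 µM tamoxifen; nearly all actives have a fitted effect of over 55% in size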)
Method in brief: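 Cytotoxicity is scored as a concentration-dependent fall in intracellular ATP in human SH-SY5Y cells treated 40 hr in complete culture medium. Potency is expressed as AC50 from a Hill equation fit.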

[11] = Cell Viability - Renal Proximal Tubule (AID 545; active means well fitted curve in the direction sought with a large enough effect; an effect the other way counts as inactive or inconclusive;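 further: 0% = DMSO only and -100% = 100 µM tamoxifen; nearly all actives have a fitted effect of over 40% in size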); settings: renal proximal tubule cells viability; activity change, negative = cytotoxicity: at 91.7 µM (top of the series)
Method in brief: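 In this qHTS format, normal rat kidney-derived proximal tubule cells in complete culture medium receive compound titrations, then sit 40 hours at 37 °C before luciferase-based ATP quantitation; potency is reported as AC50 from concentration-response curves.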

[12] = Cell Viability - Mesenchymal (AID 546; active means well fitted curve in the direction sought with a large enough effect; an effect the other way counts as inactive or inconclusive;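 further: cells exposed to compound for 40 hours before reading; 0% = DMSO only and -100% = 100 µM tamoxifen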)
Method in brief: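 AC50 values reflect the drop in intracellular ATP in a human kidney mesenchymal line derived from normal glomeruli. Treatment lasts 40 hr at 37 °C in complete medium, and the signal comes from CellTiter-Glo luminescence.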

[13] = Cellular Toxicity (caspase-3) HepG2 (AID 654; active means well fitted curve in the direction sought with a large enough effect; an effect the other way counts as inactive or inconclusive;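 further: cells exposed to compound for 16 hours before reading; 0% = DMSO alone and 100% = caspase signal from 100 µM tamoxifen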)
Method in brief: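 qHTS, HepG2, 1500 cells/well, complete medium; cpd 16 h 37 °C; Caspase-Glo 3/7, 20 min RT; lum. Norm: DMSO vs 100 uM tamoxifen; AC50 Hill fit.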

[14] = Cellular Toxicity (caspase-3) Jurkat (AID 655; active means well fitted curve in the direction sought with a large enough effect; an effect the other way counts as inactive or inconclusive;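 further: cells exposed to compound for 16 h at 37 °C before reading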)
Method in brief: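 qHTS in human Jurkat T-cell leukemia line: 16 hr compound treatment at 37 °C, caspase-3/7 activity measured by Caspase-Glo luminescence. AC50 derived from Hill equation.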

[15] = Cellular Toxicity (caspase-3) HUV-EC-C (AID 656; active means well fitted curve in the direction sought with a large enough effect; an effect the other way counts as inactive or inconclusive;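 further: 0% = DMSO basal and 100% = 100 µM tamoxifen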)
Method in brief: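 Concentration-dependent caspase 3/7 induction was assessed in HUV-EC-C cells exposed for 16 hours. Data scaled between DMSO and tamoxifen (100 uM) controls.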

[16] = Cellular Toxicity (caspase-3) SHSY5Y (AID 657; active means well fitted curve in the direction sought with a large enough effect; an effect the other way counts as inactive or inconclusive;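 further: cells exposed to compound for 16 hours at 37 °C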)
Method in brief: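 Readout: caspase-cleaved peptide-aminoluciferin substrate driving luciferase light in SH-SY5Y neuroblastoma cells after 16 h treatment. Response normalized to DMSO and 10 uM staurosporine controls.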

[17] = Cellular Toxicity (caspase-3) BJ (AID 658; active means well fitted curve in the direction sought with a large enough effect; an effect the other way counts as inactive or inconclusive;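 further: 0% = DMSO basal and 100% = 10 µM staurosporine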); settings: Potency: caspase-3 activation
Method in brief: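 Readout: Caspase-Glo 3/7 luminescence increase in BJ cells after 16 hr treatment at 37 °C. Staurosporine and tamoxifen served as positive controls; AC50 values came from Hill modelling of data normalized to DMSO and 10 uM staurosporine.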

[18] = Cellular Toxicity (caspase-3) MRC-5 (AID 659; active means well fitted curve in the direction sought with a large enough effect; an effect the other way counts as inactive or inconclusive;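 further: cells exposed to compound for 16 h at 37 °C; 0% = DMSO basal and 100% = 10 µM staurosporine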); settings: Potency: caspase-3 activation
Method in brief: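 Concentration-dependent caspase 3/7 activation is measured in human normal lung fibroblasts (MRC-5) following 16-hour treatment. AC50 values come from standard Hill-equation modeling of luminescence normalized to DMSO and 10 uM staurosporine.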

[19] = Cellular Toxicity (caspase-3) SK-N-SH (AID 661; active means well fitted curve in the direction sought with a large enough effect; an effect the other way counts as inactive or inconclusive;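 further: 0% = DMSO basal and 100% = 10 µM staurosporine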); settings: SK-N-SH caspase-3 activation, qHTS; caspase-3 activation: at 91.7 µM (top of the series), DMSO as zero, staurosporine as full
Method in brief: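 Caspase 3/7 activation is measured as a luminescence increase from aminoluciferin released by substrate cleavage in SK-N-SH cells after 16 hr compound treatment; values are AC50 from concentration-response curves.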

[20] = Cellular Toxicity (caspase-3) H-4-II-E (AID 663; active means well fitted curve in the direction sought with a large enough effect; an effect the other way counts as inactive or inconclusive;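 further: cells exposed to compound for 16 hr before readout; 0% = DMSO basal and 100% = 100 µM tamoxifen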)
Method in brief: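 Apoptosis induction is scored as increased luminescence from caspase 3/7 substrate cleavage in rat hepatoma H-4-II-E cells exposed to compound for 16 hr. Activity is scaled between DMSO and 100 uM tamoxifen.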

[21] = at 38 µM (top of the series) unless noted

Chain of Glucocorticoid receptor (Homo sapiens) (P04150 whole entry, looked up, the tested form may be a part): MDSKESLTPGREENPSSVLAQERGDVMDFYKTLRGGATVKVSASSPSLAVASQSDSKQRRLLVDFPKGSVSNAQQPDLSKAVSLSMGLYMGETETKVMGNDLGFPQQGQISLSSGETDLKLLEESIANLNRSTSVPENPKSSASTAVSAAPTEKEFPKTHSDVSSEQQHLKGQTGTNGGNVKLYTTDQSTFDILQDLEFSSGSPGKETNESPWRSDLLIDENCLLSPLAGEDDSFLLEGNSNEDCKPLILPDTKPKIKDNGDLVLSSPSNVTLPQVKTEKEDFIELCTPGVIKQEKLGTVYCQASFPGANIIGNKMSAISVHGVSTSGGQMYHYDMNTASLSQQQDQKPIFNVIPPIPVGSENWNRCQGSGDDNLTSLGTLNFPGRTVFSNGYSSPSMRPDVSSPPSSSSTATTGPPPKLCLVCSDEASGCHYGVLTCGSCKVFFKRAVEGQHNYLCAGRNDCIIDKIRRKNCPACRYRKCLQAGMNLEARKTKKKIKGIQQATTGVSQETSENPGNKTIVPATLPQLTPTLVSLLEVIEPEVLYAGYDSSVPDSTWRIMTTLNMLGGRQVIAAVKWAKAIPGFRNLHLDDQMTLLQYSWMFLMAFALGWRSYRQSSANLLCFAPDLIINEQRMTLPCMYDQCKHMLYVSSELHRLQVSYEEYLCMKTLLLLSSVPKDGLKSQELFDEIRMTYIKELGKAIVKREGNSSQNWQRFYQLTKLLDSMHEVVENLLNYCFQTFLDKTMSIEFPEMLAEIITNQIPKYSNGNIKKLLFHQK
Chain of 3',5'-cyclic-AMP phosphodiesterase 4B (Homo sapiens) (Q07343 whole entry, looked up): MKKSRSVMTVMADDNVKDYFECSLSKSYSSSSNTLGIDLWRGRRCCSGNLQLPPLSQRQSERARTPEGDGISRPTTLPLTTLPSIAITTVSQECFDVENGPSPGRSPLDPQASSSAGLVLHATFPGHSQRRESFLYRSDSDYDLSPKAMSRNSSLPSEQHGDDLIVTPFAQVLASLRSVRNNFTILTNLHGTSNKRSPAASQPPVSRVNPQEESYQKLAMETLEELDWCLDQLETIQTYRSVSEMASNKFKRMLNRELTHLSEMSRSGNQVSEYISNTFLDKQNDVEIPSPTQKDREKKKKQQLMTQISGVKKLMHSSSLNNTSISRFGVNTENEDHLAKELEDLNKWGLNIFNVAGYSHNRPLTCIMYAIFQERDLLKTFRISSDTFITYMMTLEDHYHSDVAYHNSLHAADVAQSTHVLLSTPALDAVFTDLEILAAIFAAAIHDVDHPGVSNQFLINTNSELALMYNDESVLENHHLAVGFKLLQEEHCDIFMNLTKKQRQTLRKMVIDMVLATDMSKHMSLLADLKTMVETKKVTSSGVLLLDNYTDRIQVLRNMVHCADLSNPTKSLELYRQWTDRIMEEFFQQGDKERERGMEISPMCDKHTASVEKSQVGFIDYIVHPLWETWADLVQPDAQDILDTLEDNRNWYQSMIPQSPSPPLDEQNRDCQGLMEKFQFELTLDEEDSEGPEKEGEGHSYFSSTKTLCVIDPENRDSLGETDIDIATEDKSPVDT

CCCCCCC(C)(C)c1ccc([C@@H]2C[C@H](O)CC[C@H]2CCCO)c(O)c1
inactive: activity, negative = inhibition [1, 21] -25.8% | Potency [2] > 46 µM | Potency [3] > 46 µM | outcome [4] | Potency [5]

CCCN(CCC)CCc1c[nH]c2ccc(C(N)=O)cc12
inactive: activity, negative = inhibition [1, 21] 22.9% | Potency [2] > 46 µM | Potency [3] > 46 µM | outcome [4] | Potency [5]

C[N+]1(C)CCN(c2ccccc2)CC1
inactive: activity, negative = inhibition ([1]; at 17.2 µM (top of the series)) -10% | activity, negative = inhibition ([1]; at 38 µM (top of the series)) -4.82% | Potency [2] > 46 µM and > 20.6 µM | Potency [3] > 46 µM | outcome [4] | Potency [5]

COc1ccc2[nH]cc(CCN)c2c1
inactive: activity, negative = inhibition [1, 21] -1.18% | Potency [2] > 46 µM | Potency [3] > 46 µM | outcome [4] | Potency [5]

c1ccc2c(N3CCNCC3)cccc2c1
inactive: activity, negative = inhibition [1, 21] -46.5% | Potency [2] > 46 µM | Potency [3] > 46 µM | outcome [4] | Potency [5]

COc1ccc2[nH]c3c(c2c1)CCNC3
inactive: activity, negative = inhibition [1, 21] 9.97% | Potency [2] > 46 µM | Potency [3] > 46 µM | outcome [4] | Potency [5]

CN1[C@@H]2CC[C@H]1CC(OC(=O)C1C=Nc3ccccc31)C2 (stereo partly drawn)
inactive: activity, negative = inhibition [1, 21] 3.6% [at 17.2 µM]

c1cc2c(c(NC3=NCCN3)c1)CCCC2
inactive: activity, negative = inhibition [1, 21] 4.34% [at 7.69 µM] | Potency [2] > 46 µM | Potency [3] > 9.22 µM | activity change, negative = inhibition [4] 3.19% [at 11.4 µM] | Potency [5]

C[C@@H]1O[C@H](C[N+](C)(C)C)CS1
inactive: activity, negative = inhibition [1, 21] 19.2% | Potency [2] > 46 µM | Potency [3] > 46 µM | outcome [4]
active: Potency [5] 1.26 µM

NCCCP(=O)(O)O
inactive: activity, negative = inhibition [1, 21] 26.4% | Potency [2] > 46 µM | Potency [3] > 46 µM | outcome [4] | Potency [5]

CC(C)NP(=O)(NC(C)C)OP(=O)(NC(C)C)NC(C)C
inactive: activity, negative = inhibition [1, 21] -17.3% | Potency [2] > 46 µM | Potency [3] > 46 µM | outcome [4] | Potency [5]

CC(C)[C@@]1(NC(=O)[C@@H]2C[C@@H]3c4cccc5[nH]cc(c45)C[C@H]3N(C)C2)O[C@@]2(O)[C@@H]3CCCN3C(=O)[C@H](Cc3ccccc3)N2C1=O
inactive: activity, negative = inhibition [1, 21] -26.4% [at 17.2 µM] | Potency [2] > 20.6 µM

O=C(O)c1cc[c]([Hg][Cl])cc1
inactive: activity, negative = inhibition [1, 21] -0.208% | Potency [2] > 46 µM | Potency [3] > 46 µM | outcome [4]

O=[N+]([O-])c1ccc2nc(N3CCNCC3)ccc2c1
inactive: activity, negative = inhibition [1, 21] 2.58% | Potency [2] > 46 µM | Potency [3] > 46 µM | outcome [4] | Potency [5]

Cc1[nH]c2ccc(O)cc2c1CCN
inactive: activity, negative = inhibition [1, 21] 6.41% | Potency [2] > 46 µM | Potency [3] > 46 µM | outcome [4] | Potency [5]

NNC(N)=O
inactive: activity, negative = inhibition [1, 21] 1.85% | Potency [2] > 46 µM | Potency [3] > 46 µM | outcome [4] | Potency [6] | Potency [7] | Potency [8] | Potency [9] | Potency [10] | Potency [11] | Potency [12] | Potency [5] | outcome [13] | Potency [14] | outcome [15] | outcome [16] | Potency [17] | Potency [18] | Potency [19] | outcome [20]
